Data on 18 molecules can be found in PubChem BioAssay (NCI).

The structures appear in SMILES notation. The panel holds about 83,000 compounds, 20% with a hit somewhere; the sample as a whole holds those more often.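 The endpoint reported here, percent growth, reads 100 for growth as untreated, 0 for no net growth and -100 for all cells dead.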 Unmarked numbers belong to inactive results. Active and inactive are the calls of the source. How the source made its calls: active means growth percent below 10; inactive means the rest.

Test systems include T-47D breast; MDA-MB-435 melanoma; SW-620 colon; MCF7 breast; HCT-116 colon; HCC-2998 colon; KM12 colon; BT-549 breast.
Assay in all cases: NCI-60 one-dose screen, 48 h (100 = growth as untreated, 0 = no growth, -100 = all killed)
Holding throughout (details): 10 µM unless noted

With `COc1cc(-c2nn(-c3ccc(NC(=O)c4ccc(Cl)c(Cl)c4)cc3)cc2-c2ccncc2)ccc1Cl`, the growth in the assay on T-47D breast is 64.9%; in the assay with MDA-MB-435 melanoma, 86.2%; with SW-620 colon, 48.6%; with MCF7 breast, 60.6%; with HCT-116 colon it was 25%; in the assay with HCC-2998 colon, 48.3%. Moreover, the growth with KM12 colon was 25.1%.
For `O=Nc1ccc(O)c2ccccc12`, the growth in the assay on T-47D breast is -9.85% (active); in the assay with MDA-MB-435 melanoma it was -63.8% (active); with SW-620 colon, 12.1%; with MCF7 breast, -37.8% (active); in the assay on HCT-116 colon, 0.195% (active); in the assay on HCC-2998 colon, 68.4%. Further, the growth in the assay with KM12 colon was 14%.
For `CC(C)CCCCCOC(=O)c1ccccc1SSc1ccccc1C(=O)OCCCCCC(C)C`, the growth was 89.6% in the assay on T-47D breast; 107% in the assay on MDA-MB-435 melanoma; 101% with SW-620 colon; 93.6% with MCF7 breast; 98.5% with HCT-116 colon; 110% with HCC-2998 colon. The growth in the assay with KM12 colon is 106%.
For `CCN(CC)CCNc1ncnc2c1cnn2-c1ccc(Cl)cc1`, the growth was 65% with T-47D breast; 95.1% in the assay on BT-549 breast; 63% in the assay on SW-620 colon; 75% in the assay with MCF7 breast; 77.8% with HCT-116 colon; 82.7% in the assay with HCC-2998 colon. Also, the growth in the assay with KM12 colon is 67.5%.
As to `COC(=O)[C@@H]1[C@H](O)[C@H](C)[C@H](O)[C@H](C)/C=C\C=C(C)C(=O)Nc2c(C)c(OC(C)=O)c3c(c2O)C(=O)C(C)=C2OCOC(=C23)C(C)=C[C@@](C)(O)[C@H](O)[C@@H](C)[C@H]1OC(C)=O`, the growth in the assay on T-47D breast is 118%; with MDA-MB-435 melanoma, 122%; with SW-620 colon, 117%; in the assay on MCF7 breast, 104%; in the assay with HCT-116 colon, 55.8%; in the assay on HCC-2998 colon, 118%. Also, the growth in the assay on KM12 colon was 119%.
Take `COC(=O)C(Cc1cnc[nH]1)N1CC(=O)N2[C@@H](c3ccccc3)SC[C@H]2C1=O` (some centres undefined): the growth was 108% in the assay with T-47D breast; 103% in the assay with MDA-MB-435 melanoma; 108% in the assay with SW-620 colon; 106% with MCF7 breast; 103% with HCT-116 colon; 99.6% in the assay on HCC-2998 colon. Besides, in the assay on KM12 colon, the growth is 108%.
For `CC(=O)Nc1nc(C)c(C(=O)NNC(=O)Nc2ccccc2)s1`, the growth in the assay on T-47D breast is 91.1%; in the assay with MDA-MB-435 melanoma, 128%; in the assay with SW-620 colon it was 100%; in the assay on MCF7 breast it was 100%; in the assay with HCT-116 colon, 102%; with HCC-2998 colon, 104%. Also, in the assay with KM12 colon, the growth was 98.6%.
On to `O=C(Nc1ccc(-n2cc(-c3ccncc3)c(-c3ccc(Cl)c(O)c3)n2)cc1)c1ccc(Cl)c(C(F)(F)F)c1`, for which the growth in the assay with T-47D breast is 47.2%; in the assay with MDA-MB-435 melanoma it was 3.99% (active); with SW-620 colon, -79.4% (active); with MCF7 breast, 6.22% (active); in the assay on HCT-116 colon, -100% (active); in the assay on HCC-2998 colon, 5.55% (active). Moreover, in the assay with KM12 colon, the growth is 3.31% (active).
Turning to `O=C(Nc1ccc(-n2cc(-c3ccncc3)c(-c3ccc(Cl)c(O)c3)n2)cc1)c1cc(C(F)(F)F)cc(C(F)(F)F)c1`, the growth in the assay on T-47D breast was 47.9%; in the assay with MDA-MB-435 melanoma, 52.5%; with SW-620 colon, 81.4%; in the assay with MCF7 breast it was 30.3%; with HCT-116 colon, 33.6%; in the assay with HCC-2998 colon, 74.2%. The growth in the assay on KM12 colon was 28%.
With `O=C(/C=C\c1ccccc1Cl)c1ccccc1`, the growth in the assay on T-47D breast is 91.6%; in the assay with BT-549 breast, 92%; in the assay with SW-620 colon, 82.5%; in the assay with MCF7 breast it was 46.8%; in the assay with HCT-116 colon, 53.9%; with HCC-2998 colon, 94.6%. For the same molecule, the growth in the assay with KM12 colon was 66%.
On to `CC(=O)Nc1nc(C)c(C(=O)N/N=C/N2CCCCC2)s1`, for which the growth was 98.4% in the assay with T-47D breast; 125% in the assay on MDA-MB-435 melanoma; 106% in the assay with SW-620 colon; 94.8% in the assay on MCF7 breast; 55.8% in the assay with HCT-116 colon; 20.3% with HCC-2998 colon. Also, in the assay on KM12 colon, the growth was 128%.
Consider `CCOC(=O)C1=C(C(F)(F)F)NC(=S)NC1CN1C(=O)c2ccccc2C1=O` (centres undefined), for which the growth in the assay on T-47D breast was 107%; in the assay on BT-549 breast, 118%; in the assay with SW-620 colon it was 93.1%; in the assay on MCF7 breast, 88.4%; in the assay on HCT-116 colon, 103%; in the assay with HCC-2998 colon, 63.3%. Further, the growth in the assay with KM12 colon is 111%.
Take `C/C(=C\c1ccc2ccccc2c1)[N+](=O)[O-]`: the growth with T-47D breast is -52.8% (active); in the assay on BT-549 breast, 64.4%; with SW-620 colon, -33.8% (active); in the assay on MCF7 breast, -50.9% (active); with HCT-116 colon, -40.7% (active); with HCC-2998 colon it was 78.5%. The growth in the assay with KM12 colon was 56%.
`CCOC(=O)c1cc(-c2ccc(OC)cc2)[nH]c1NNC(=O)CCOC`: the growth with T-47D breast is 95.2%; in the assay on BT-549 breast, 91.9%; in the assay with SW-620 colon it was 101%; with MCF7 breast it was 113%; in the assay on HCT-116 colon, 93.8%; in the assay with HCC-2998 colon, 122%. Also, the growth in the assay with KM12 colon was 118%.
Take `O=c1c2c(c3ccccc3n1-c1ccccc1)NC(=S)NC2c1ccc(Cl)cc1` (centres undefined): the growth is 67.4% in the assay on T-47D breast; 30.4% in the assay on MDA-MB-435 melanoma; 57.1% with SW-620 colon; 60% with MCF7 breast; 16.1% with HCT-116 colon; 35.7% in the assay with HCC-2998 colon.
Take `Cc1nc(N)sc1C(=O)NCCO`: the growth in the assay on T-47D breast was 106%; with MDA-MB-435 melanoma, 128%; with SW-620 colon, 109%; in the assay on MCF7 breast, 98.2%; in the assay with HCT-116 colon, 99.6%; in the assay on HCC-2998 colon, 168%. Besides, the growth in the assay on KM12 colon was 102%.
Regarding `C[C@H]1C[C@@H](n2cnc3c(N)nccc32)[C@H](O)[C@@H]1O`, the growth in the assay on T-47D breast was 102%; in the assay on BT-549 breast, 93.7%; in the assay on SW-620 colon, 87.2%; in the assay on MCF7 breast, 90.1%; in the assay on HCT-116 colon it was 86.8%; with HCC-2998 colon, 101%. Moreover, the growth in the assay on KM12 colon is 80.8%.
`O=C(Nc1ccc(-n2cc(-c3ccncc3)c(-c3ccc(Cl)c(O)c3)n2)cc1)Nc1cc(C(F)(F)F)cc(C(F)(F)F)c1`: the growth in the assay on T-47D breast is 23.8%; in the assay on MDA-MB-435 melanoma it was 6.62% (active); with SW-620 colon it was 26.1%; in the assay with MCF7 breast, 11%; in the assay with HCT-116 colon, 10.5%; with HCC-2998 colon, 36.1%.
